Sm TGR inh: inhibitors of Schistosoma mansoni thioredoxin glutathione reductase | Q962Y6 | purified TGR, DTNB reduction, TNB absorbance 405 nm | Potency, µM (top dose mostly 114 µM), for the others: top-dose activity change, negative = inhibition, most hits filed as inhibitors | actives 3% (n = 360,000); also: % is scaled to controls: 0 for no effect and ±100 for the full control effect; nearly all actives have a fitted effect of over 60% in size
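Kinetic colorimetric format: TGR-catalysed, NADPH-driven DTNB reduction monitored via TNB absorbance. Enzyme dispensed at 20 nM; compound exposure 15 min at room temperature before reaction start.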
SARS PLpro yeast: blocks SARS-CoV papain-like protease in a yeast assay. S. cerevisiae expressing SARS-CoV PLpro, growth rescue. Potency, µM (titrated, usually from 32.9 µM), for the others: at the highest dose activity, positive = growth rescue, hits mostly activators. actives 0.19% (n = 330,000); calls by dose curve; also: 0% is about no effect; nearly all actives have a fitted effect of over 55% in size
Pf growth 96h: P. falciparum growth inhibition at 96 hours; Potency, µM (top dose mostly 28.7 µM), for inactives: at the highest dose activity change, negative = inhibition, actives largely listed as inhibitors; actives 6.9% (n = 320,000); P. falciparum luciferase reporter growth, 96 h; AID 504834; also: % is scaled to controls: 0 for no effect and ±100 for the full control effect
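Luminescence readout: decreased luciferase signal marks inhibited growth of reporter-expressing P. falciparum in infected red cells (2% hematocrit, 0.05% parasitemia final), exposed to compound two generations (96 h, 37 C, 5% CO2).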
Pf growth 48h: P. falciparum growth inhibition at 48 hours (one generation); P. falciparum luciferase growth in erythrocytes, 48 h; Potency, µM (doses to about 28.7 µM), for inactives: top-dose activity change, negative = inhibition, hits mostly inhibitors; actives 5.9% (n = 310,000); AID 504832; also: % is scaled to controls: 0 for no effect and ±100 for the full control effect
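First compound was added to culture medium, then infected red cells at 0.1% parasitemia and 2% hematocrit (final). After incubation at 37 C under 5% CO2, luciferase detection reagent was dispensed and light output recorded.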
The depositor's hits bear a star; ? = inconclusive; . = no result given; [ ] = dose if it differs, or a comment. In the library only some 12% were active in any assay of this set; here they are far more common. Unless noted, calls follow the shape of the dose curve; as a rule, active = well fitted curve in the direction sought with a large enough effect; inconclusive = small, poorly fitted or top-dose-only effect, or another doubt; inactive = no such curve, though single readings can be large; an effect the other way counts as inactive or inconclusive. Potency is read from the fitted curve at half-maximal effect.

SMILES | Sm TGR inh | SARS PLpro yeast | Pf growth 96h | Pf growth 48h
CC(c1ccncn1)N(C)Cc1nc(-c2ccc(C(F)(F)F)cc2)no1 (centres undefined) | 8.2% | 0.1% | ? | -0.8%
CCOC(=O)c1c(C)n(-c2ccc(C)cc2)c2ccc(OCC(O)CN3CCN(C)CC3)cc12 (centres undefined) | -4.8% | -2.5% | 122.6% | 9.28µM*
O=C(c1cccs1)N1CCC(c2nc3c(nnn3Cc3ccccc3Cl)c(=O)[nH]2)CC1 | -6.0% | 3.2% | 0.0% | 10.4µM*
CCOc1ccc(/C=N/n2c(C3CCCCC3)n[nH]c2=S)cc1 | 14.7% | -1.7% | ? | ?
CCC(=O)N1N=C(c2cccs2)CC1c1ccc(OC)cc1 (centres undefined) | -9.8% | 3.1% | ? | -21.8%
O=C1CCCC2=C1C(c1ccc(O)c(O)c1)Nc1ccc3ncccc3c12 (centres undefined) | 20µM* | 0.0% | 3.3% | -13.8%
CCOC(=O)C1=C(c2ccccc2)OC(N)=C(C#N)C1c1cccs1 (centres undefined) | 44.7µM* | 6.9% | -8.3% | 4.7%
COc1ccc(C[C@@H]2c3cc(O)c(OC)cc3CCN2C)cc1O | -17.0% | 22.6% | -18.3% | 11.8%
COc1ccc(NC(=O)C2CCC(CNS(=O)(=O)c3ccc(Br)s3)CC2)cc1OC (centres undefined) | -0.8% | . | . | .
CC(=O)c1cc(C)ccc1OC(=O)c1cccnc1 | 6.0% | -3.5% | 9.28µM* | -23.4%
COc1ccc(/C(C)=N\Nc2nc(-c3ccc(Cl)cc3)cc(C(F)(F)F)n2)cc1OC | -3.0% | -17.8% | ? | 10.4µM*
CN(C)c1ncc(S(=O)(=O)c2ccc(Cl)cc2)c(-c2ccccc2)n1 | 12.8% | -17.6% | ? | ?
CCCCn1cnc2c(c(-c3ccccc3)c(-c3ccccc3)n2Cc2ccco2)c1=N | -26.9% | 0.4% | 2.33µM* | 4.15µM*
CCc1ccc(C2c3[nH]c4ccccc4c3CCN2C(=O)c2ccc(=O)n(C)n2)cc1 (centres undefined) | -0.4% | -1.2% | ? | 8.28µM*
CC(Cc1ccccc1)N1C(=O)c2cccc([N+](=O)[O-])c2C1=O (centres undefined) | -12.0% | 0.7% | 2.4% | -2.7%
CCN(CC)CCn1c(=N)n(CCO)c2ccccc21 | 5.4% | 1.1% | ? | -9.9%
CCSc1ncnc2c1sc1nc(-c3ccco3)c3c(c12)CC(C)(C)OC3 | ? | -13.1% | 48.1% | 47.2%
COc1ccccc1/C=C1\SC(=S)N(CCC(=O)N2CCCCC2CCO)C1=O (centres undefined) | -1.1% | 1.6% | ? | ?
CCn1c(SCC(=O)Nc2ccc(N(C)C)cc2)nnc1-c1ccco1 | -3.7% | -5.5% | 2.4% | 14.4%
CC(C)C[C@H](NC(=O)c1nc[nH]c1C(=O)N[C@@H](CCCCNC(=O)OC(C)(C)C)C(=O)OC(C)(C)C)C(=O)OC(C)(C)C | -9.3% | -0.5% | 2.08µM* | 3.7µM*
COc1ccccc1CNC(=O)c1cc(C(=O)CC(C)C)c[nH]1 | 1.5% | 0.7% | 0.3% | 7.7%[0.00184 µM]
CCN(CC)CC#CCC(O)(c1ccccc1)c1ccccc1 | -15.8%[57.1 µM] | 0.4% | 18.6% | ?
CC(C)Cn1c(=O)c(C(=O)NCc2ccccn2)c(O)c2ccccc21 | -10.6% | -20.2% | -0.6% | 11.7µM*
N#CC1(C#N)CC(C=O)=C(N)C1(C#N)CC(=O)c1ccc(F)cc1 (centres undefined) | 20µM* | -2.5% | 0.0% | 6.5%
CCC(=O)Nc1cc2[nH]c(=O)cc(C)c2cc1C | -1.6% | 0.9% | ? | 8.4%
SMILES | Sm TGR inh | SARS PLpro yeast | Pf growth 96h | Pf growth 48h
Cc1cccc(N2CC(C(=O)Nc3nnc(SCC(=O)NCC4CCCO4)s3)CC2=O)c1 (centres undefined) | -33.7% | 22.7% | -8.4% | ?
CC1CN(S(=O)(=O)c2cccc(C(=O)NCc3ccco3)c2)CC(C)O1 (centres undefined) | -22.4% | -1.5% | ? | -1.3%
CCSc1oc(-c2ccco2)nc1S(=O)(=O)c1ccc(C)cc1 | 39.8µM* | -1.4% | 0.0% | ?
COC(=O)c1ccc(NC(=O)CCS(=O)(=O)c2ccc(Br)s2)cc1 | -29.2% | -10.1% | ? | ?
CCOC(=O)C1=C(CC)OC(N)=C(C#N)C1c1ccc(NC(C)=O)cc1 (centres undefined) | 11.2µM* | 21.5% | 2.0% | -4.8%
O=C(Nc1ccon1)c1cc2c(s1)CCCC2 | -2.4% | -18.7% | 3.6% | 57.9%
CC(=O)c1cccc(NC(=O)c2ccc(Cl)c(S(=O)(=O)N3CCOCC3)c2)c1 | 0.1% | . | . | .
O=C(CSc1ccc2ccccc2c1)NCCc1ccc(O)c(O)c1 | 11.2µM* | -0.8% | 0.9% | -37.9%
Cc1ccc(C(=O)NCc2ccco2)cc1S(=O)(=O)N1CCCC1 | 39.8µM* | 4.0% | 26.6% | 11.7µM*
Cc1ccc(C)c(NC(=O)c2nc(S(=O)(=O)Cc3ccc(F)cc3)ncc2Cl)c1 | 2.51µM* | . | . | .
CCC(C)(C)n1nnnc1C(c1ccc(C)cc1)N1CCN(Cc2cccnc2)CC1 (centres undefined) | ? | 6.1% | -3.9%[5.75 µM] | 13.1µM*
CCc1ccc(C2c3[nH]c4ccccc4c3CCN2C(=O)CN2CCN(CC)CC2)cc1 (centres undefined) | 10.6% | -1.8% | ? | 10.4µM*
COc1ccccc1Oc1c(C)oc2cc(OC(=O)N(C)C)ccc2c1=O | 4.3% | 1.2% | 14.3% | -1.2%
Cc1cccc(CS(=O)(=O)c2ncc(Cl)c(C(=O)Nc3nnc(C(C)C)s3)n2)c1 | 39.8µM* | ? | ? | ?
O=C(Nc1ccc(Cl)cc1)C1CCN(S(=O)(=O)c2ccc(Br)s2)CC1 | -1.6% | . | . | .
CN(c1ccccc1)S(=O)(=O)c1cccc(NC(=O)c2nn(C)c(=O)c3ccccc23)c1 | 1.0% | 2.8% | ? | ?
COc1ccccc1-n1ccnc(SCC(=O)NCCc2ccccc2)c1=O | -18.4% | -2.3% | 2.1% | -15.1%
Cc1cc(C)c(NC(=O)CCCCCNC2CCCCC2)c(C)c1 | 5.1% | -6.2% | 13.1µM* | 4.0%
CCOC(=O)/C(C#N)=C/C1=C(N2CCOCC2)C(C)(C)OCC1 | 28.2µM* | 0.8% | 14.9% | 1.1%
Cc1ccccc1-n1c(/C=C/c2ccc(O)cc2)nc2ccccc2c1=O | 1.9% | . | . | .
CC(C)(C)c1ccc(C(=O)N2CCCC(c3nc4c(nnn4Cc4cccc(F)c4)c(=O)[nH]3)C2)cc1 (centres undefined) | -0.5% | . | . | .
Fc1ccc(C(OCCN2CCN(CCCc3ccccc3)CC2)c2ccc(F)cc2)cc1 | . | . | -101.1% | 12µM*
CC(C)(C)CC(=O)O/N=C(\N)c1ccccn1 | -1.8% | 20.2% | 13.1µM* | 113.0%
CCOC(=O)c1cc(-c2ccncc2)nc2c1c(C)nn2C | ? | -15.0% | 3.29µM* | .
O=C(CCS(=O)(=O)c1cc2c(cc1Cl)NC(=O)CO2)NCCc1ccc(Cl)cc1 | 4.2% | . | . | .
